Data published in PubChem BioAssay AID1159580 (chemical genetic matrix, 2015).
Where “and” joins values, the source holds several entries; their conditions need not be identical. Equal entries are not always repeated. Among all 5,500 compounds or so, about 2,000 (36%) were called active. Another 18% or so got no clear call; they are omitted. Rule as the data show it: active = normalized growth mostly below about 0.91 (no sharp cut-off); inconclusive = no clear call, values can overlap the other calls; inactive = mostly above about 0.92. Some of the results follow.

Assay: chemical genetic growth profiling, strain panel (AID 1159580);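 also: tested at 20 µM; growth read once vehicle control cultures reached saturation at 30 °C; 1 = growth at the plate median or of vehicle wells; lower values mean less growth of the strain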
Conditions: S. cerevisiae deletion strains, growth OD

Measured: normalized growth

O=C1NS(=O)(=O)c2ccccc21
inactive: locus YAL013W, strain DEP1, hits give low values 1.01 | locus YAL021C, strain ccr4, hits give low values 0.965 | locus YAL026C, strain drs2, hits give low values 1.04 | locus YAL030W, strain snc1, hits give low values 1.02 | locus YBL061C, strain skt5, hits give low values 1.03 | locus YBR009C, strain hhf1, hits give low values 1.03 | locus YBR021W, strain FUR4, hits give low values 1.02 | locus YBR023C, strain chs3, hits give low values 1.02 | locus YBR171W, strain sec66, hits give low values 1.03 | locus YBR229C, strain ROT2, hits give low values 1.01 | locus YBR231C, strain swc5, hits give low values 1.02 | locus YBR279W, strain paf1, hits give low values 1.01 | locus YCL011C, strain gbp2, hits give low values 1.02 | locus YCL016C, strain dcc1, hits give low values 0.988 | locus YCL029C, strain bik1, hits give low values 0.994 | locus YCL061C, strain MRC1, hits give low values 1.02 | locus YCL069W, strain vba3, hits give low values 1.02 | locus YCR088W, strain abp1, hits give low values 1.02 | locus YDL005C, strain med2, hits give low values 1.03 | locus YDL035C, strain GPR1, hits give low values 0.994 | locus YDL040C, strain nat1, hits give low values 1.02 | locus YDL074C, strain BRE1, hits give low values 1.01 | locus YDL101C, strain DUN1, hits give low values 1.01 | locus YDL134C, strain PPH21, hits give low values 1 | locus YDL185W, strain tfp1, hits give low values 0.994 | locus YDL192W, strain arf1, hits give low values 1 | locus YDR001C, strain nth1, hits give low values 1.01 | locus YDR069C, strain doa4, hits give low values 1.04 | locus YDR101C, strain arx1, hits give low values 0.983 | locus YDR137W, strain rgp1, hits give low values 1.03 | locus YDR159W, strain sac3, hits give low values 1.11 | locus YDR162C, strain NBP2, hits give low values 0.998 | locus YDR195W, strain ref2 0.993 | locus YDR297W, strain sur2, hits give low values 1.02 | locus YDR318W, strain mcm21, hits give low values 0.979 | locus YDR334W, strain swr1, hits give low values 1.02 | locus YDR335W, strain msn5, hits give low values 1.01 | locus YDR388W, hits give low values 0.991 | locus YDR392W, strain spt3, hits give low values 0.957 | locus YDR502C, strain sam2, hits give low values 0.995 | locus YEL003W, strain gim4, hits give low values 1.03 | locus YEL037C, strain rad23, hits give low values 1.01 | locus YEL061C, strain CIN8 (second series), hits give low values 1.02 | locus YEL061C, strain CIN8, hits give low values 1.01 | locus YER015W, strain faa2, hits give low values 1.02 | locus YER016W, strain bim1, hits give low values 1.02 | locus YER110C, hits give low values 0.987 | locus YER111C, strain swi4, hits give low values 1.02 | locus YER155C, strain BEM2 (second series), hits give low values 1.07 | locus YER155C, strain BEM2, hits give low values 0.997 | locus YER167W, strain BCK2, hits give low values 1 | locus YFR010W, strain ubp6, hits give low values 1.03 | locus YGL078C, strain dbp3, hits give low values 1 | locus YGL086W, strain mad1, hits give low values 0.998 | locus YGL167C, strain pmr1, hits give low values 1.02 | locus YGL173C, strain kem1, hits give low values 1.06 | locus YGL227W, strain vid30, hits give low values 1.02 | locus YGL240W, strain doc1, hits give low values 1.05 | locus YGL248W, strain PDE1, hits give low values 1.03 | locus YGL253W, strain hxk2, hits give low values 1.05 | locus YGR078C, strain PAC10, hits give low values 1.05 | locus YGR135W, strain pre9, hits give low values 0.984 | locus YGR252W, strain gcn5, hits give low values 0.976 | locus YHR013C, strain ard1, hits give low values 1.02 | locus YHR027C, strain rpn1, hits give low values 1.05 | locus YHR030C, strain SLT2, hits give low values 1 and 0.989 | locus YHR079C, strain IRE1 (second series), hits give low values 0.984 | locus YHR079C, strain IRE1, hits give low values 0.984 | locus YHR094C, strain hxt1, hits give low values 0.988 | locus YHR129C, strain ARP1, hits give low values 1.02 | locus YHR142W, strain chs7, hits give low values 1.03 | locus YHR200W, strain rpn10, hits give low values 0.991 | locus YIL066C, strain RNR3, hits give low values 1.02 | locus YIL073C, strain SPO22, hits give low values 0.958 | locus YIL125W, strain kgd1, hits give low values 0.989 | locus YIR030C, strain dcg1, hits give low values 0.998 | locus YJL092W, strain hpr5, hits give low values 1.02 | locus YJL095W, strain BCK1 (second series), hits give low values 1.02 | locus YJL095W, strain BCK1, hits give low values 1.04 and 0.999 | locus YJL115W, strain asf1, hits give low values 1.02 | locus YJL129C, strain trk1, hits give low values 1.04 | locus YJL134W, strain LCB3, hits give low values 0.999 | locus YJL154C, strain vps35, hits give low values 1.02 | locus YJL164C, strain tpk1, hits give low values 0.993 | locus YJL166W, strain qcr8, hits give low values 1.04 | locus YJL168C, strain set2, hits give low values 0.984 | locus YJL187C, strain SWE1 (second series), hits give low values 1.03 | locus YJR043C, strain POL32, hits give low values 0.977
